Bioassay records deposited in PubChem by National Center for Advancing Translational Sciences (NCATS).
IP6K1 inh – Primary qHTS assay for small molecule inhibitors of Inositol hexaphosphate kinase 1 (IP6K1) | AID 1645851, 2021 | activity change, % (series mostly up to about 58 µM) | IP6K1 kinase, ADP-Glo luminescence, 2 h; stronger effect = lower value | 0.81% of 140,000 active | Inositol hexakisphosphate kinase 1 (Homo sapiens), Q92551; in the data active = activity change below about -25%
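ADP-Glo luminescence measures ADP made by human IP6K1 during a 2 h RT reaction with ATP/IP6 (mix at 1.3 mM/130 uM); top library doses 57.5 and 19.1 uM final.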
SNCA viab count – GF-AFC viability counterscreen for inhibitors of alpha-synuclein gene (SNCA) expression | HEK-293-SNCA-luc viability, GF-AFC fluorescence, 24 h | Potency, µM (top dose mostly 57.1 µM), hits mostly cytotoxic | AID 1671193, 2021 | 0.12% of 150,000 active; also: nearly all actives have a fitted effect of over 30% in size
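Cytotoxicity counterscreen: after 24 h compound treatment of genome-edited SNCA-luciferase HEK-293 cells, live-cell protease substrate GF-AFC read by fluorescence after 30 min; activity scaled between DMSO (0%) and medium-only (-100%), curves Hill-fitted.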
KDM5B inhibitor – Primary screen for KDM5B Histone Demethylases FDH-coupled qHTS | Lysine-specific demethylase 5B (Homo sapiens), Q9UGL1 | KDM5B demethylase, FDH-coupled NADH fluorescence (FDH is formaldehyde dehydrogenase) | Potency, µM (series often up to 57.7 µM), actives largely listed as inhibitors | 2.6% of 220,000 active | AID 1347165, 2019; also: nearly all actives have a fitted effect of over 70% in size
Target sequence (Q9UGL1 whole entry, looked up): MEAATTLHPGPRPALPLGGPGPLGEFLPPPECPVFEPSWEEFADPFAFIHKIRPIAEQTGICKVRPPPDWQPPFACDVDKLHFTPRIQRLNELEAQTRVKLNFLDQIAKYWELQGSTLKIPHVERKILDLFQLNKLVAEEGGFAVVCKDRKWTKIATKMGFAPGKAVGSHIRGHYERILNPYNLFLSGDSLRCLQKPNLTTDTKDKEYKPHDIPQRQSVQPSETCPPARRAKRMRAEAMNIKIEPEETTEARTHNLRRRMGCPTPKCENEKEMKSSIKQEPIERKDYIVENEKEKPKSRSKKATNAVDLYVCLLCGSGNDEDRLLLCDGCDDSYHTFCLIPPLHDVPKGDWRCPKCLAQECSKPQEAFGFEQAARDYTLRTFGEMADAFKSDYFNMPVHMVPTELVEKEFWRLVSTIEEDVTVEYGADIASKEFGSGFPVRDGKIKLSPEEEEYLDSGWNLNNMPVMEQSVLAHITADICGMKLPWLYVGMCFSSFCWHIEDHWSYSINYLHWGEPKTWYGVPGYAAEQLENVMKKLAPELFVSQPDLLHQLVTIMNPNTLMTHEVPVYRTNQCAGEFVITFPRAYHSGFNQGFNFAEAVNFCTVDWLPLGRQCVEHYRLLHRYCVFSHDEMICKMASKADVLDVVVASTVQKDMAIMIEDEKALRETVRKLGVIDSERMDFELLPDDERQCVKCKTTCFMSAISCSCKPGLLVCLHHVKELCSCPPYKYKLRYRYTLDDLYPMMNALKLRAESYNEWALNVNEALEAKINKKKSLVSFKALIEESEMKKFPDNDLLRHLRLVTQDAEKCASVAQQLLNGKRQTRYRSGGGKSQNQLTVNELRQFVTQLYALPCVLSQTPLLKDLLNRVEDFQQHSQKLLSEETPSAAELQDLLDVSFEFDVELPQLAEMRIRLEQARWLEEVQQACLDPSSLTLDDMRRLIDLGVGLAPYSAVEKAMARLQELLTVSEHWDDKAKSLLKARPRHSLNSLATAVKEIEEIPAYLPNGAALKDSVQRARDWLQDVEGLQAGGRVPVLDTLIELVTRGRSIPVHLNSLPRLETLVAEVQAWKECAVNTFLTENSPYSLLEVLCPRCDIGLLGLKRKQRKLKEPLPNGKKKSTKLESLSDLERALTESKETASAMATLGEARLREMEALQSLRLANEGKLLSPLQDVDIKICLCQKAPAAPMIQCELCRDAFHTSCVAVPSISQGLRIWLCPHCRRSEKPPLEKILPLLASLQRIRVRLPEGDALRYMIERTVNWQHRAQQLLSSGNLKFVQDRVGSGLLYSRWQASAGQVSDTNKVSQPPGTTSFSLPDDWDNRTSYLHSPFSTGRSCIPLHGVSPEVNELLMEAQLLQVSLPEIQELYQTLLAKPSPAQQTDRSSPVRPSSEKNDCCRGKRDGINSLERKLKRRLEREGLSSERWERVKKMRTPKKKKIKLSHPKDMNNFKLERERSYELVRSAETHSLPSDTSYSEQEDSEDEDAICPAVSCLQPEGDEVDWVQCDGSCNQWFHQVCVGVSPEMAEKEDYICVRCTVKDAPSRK
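Inhibition is measured as reduced NADH fluorescence generation from FDH coupling to formaldehyde release. Truncated KDM5BΔAP at 200 nM final acts on H3K4me3 peptide (12.5 µM in substrate mix) in pH 7.5 HEPES buffer with Tween-20, 30 min, room temperature.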
SNCA expr inhib – Primary qHTS assay for inhibitors of alpha-synuclein gene (SNCA) expression; 0.17% of 140,000 active; AID 1671194, 2021; Potency, µM (highest dose often 57.2 µM), hits mostly inhibitors; HEK-293 SNCA-luciferase knock-in, luminescence, 24 h; also: nearly all actives have a fitted effect of over 45% in size
Each line names hits and unclear results; the compound was inactive in the other large screens; ! = repeats disagree. This is a sample that favours compounds with a hit; in the whole collection about 2.8% have one here. Unless noted, calls follow the shape of the dose curve; as a rule, active = well fitted curve in the direction sought with a large enough effect; inconclusive = small, poorly fitted or top-dose-only effect, or another doubt; inactive = no such curve, though single readings can be large; an effect the other way counts as inactive or inconclusive.

CN1C(=O)NC(=O)C2(Cc3c(ccc4ccccc34)N(C)C2)C1=O (stereo not drawn)	none (no result: IP6K1 inh, SNCA viab count, SNCA expr inhib)
CCCS(=O)(=O)Nc1ccc(=O)n2c1[C@@H]1C[C@@H](CN(S(=O)(=O)c3ccc(OC)cc3)C1)C2	KDM5B inhibitor 22µM
CC(C)(C)c1ccc(-c2cn(C[C@H]3CC4CCN3C[C@@H]4C(=O)N3CCOCC3)nn2)cc1 (stereo partly drawn)	none
CN(C)CC(=O)Nc1ccc2n(c1=O)C[C@H]1C[C@@H]2CN(S(=O)(=O)c2ccccc2)C1	KDM5B inhibitor inconclusive, SNCA expr inhib inconclusive
O=C1NCCCCCCN(Cc2cccnc2)[C@H]2CCC[C@@H]12	KDM5B inhibitor 7.9µM, SNCA expr inhib inconclusive
CNc1nc(N2C[C@H]3CN(CCOC)C[C@@]3(C(=O)O)C2)ncc1F	KDM5B inhibitor 16µM, SNCA expr inhib inconclusive
CC[C@H]1CN2CC[C@H]1C[C@@H]2CNC(=O)c1ccc2ccccc2c1	none
CCn1cc(CN2CCN(C(=O)Cc3c(C)noc3C)CC2)ccc1=O	KDM5B inhibitor 11µM
CCn1cc(CN2CCN(C(=O)Cc3cccs3)CC2)ccc1=O	KDM5B inhibitor 13µM
COc1cc2c(cc1OC1CCCC1)NC(=O)C21CCN(c2ccc(C#N)cn2)CC1	KDM5B inhibitor 32µM
CNc1ccc2oc(C[C@H]3O[C@@]4(CC[C@H]3C)O[C@H]([C@H](C)C(=O)c3ccc[nH]3)[C@H](C)C[C@H]4C)nc2c1C(=O)O	SNCA viab count inconclusive, SNCA expr inhib 28µM (no result: IP6K1 inh, KDM5B inhibitor)
CC(C)(C)CC(=O)N1C[C@@H]2C[C@H](C1)c1ccc(NC(=O)Nc3cccc(F)c3)c(=O)n1C2	KDM5B inhibitor 28µM
NCCCc1c[nH]c2ccccc12	none (no result: IP6K1 inh, SNCA viab count, SNCA expr inhib)
COCCNC(=O)[C@H]1CN2CC[C@H]1C[C@@H]2Cn1cc(C2(O)CCCC2)nn1	none
Cc1ccc2c(n1)N(C)[C@H](CO)CCN(CC(C)C)C2	KDM5B inhibitor 16µM
COc1ccc(N2CC3CCC(C2)N3CC(F)(F)F)cn1	KDM5B inhibitor 56µM
COc1cc2c(cc1OCc1ccccc1)NC(=O)C21CCN(c2ccccn2)CC1	KDM5B inhibitor 25µM
COCCC(=O)N1C[C@@H]2C[C@H](C1)c1ccc(-c3cccc(C(F)(F)F)c3)c(=O)n1C2	KDM5B inhibitor 40µM
CC[C@H]1CN2CC[C@H]1C[C@@H]2COC(=O)Nc1ccc(C(C)(C)C)cc1	KDM5B inhibitor 28µM
CCCS(=O)(=O)Nc1ccc(=O)n2c1[C@@H]1C[C@@H](CN(C(=O)Nc3ccc(OC)cc3)C1)C2	KDM5B inhibitor 28µM
CCN1Cc2ccccc2NC(=O)C12CCNC2 (stereo not drawn)	KDM5B inhibitor 56µM
CC[C@H]1CN2CC[C@H]1C[C@@H]2COC(=O)Nc1cccc2ccccc12	KDM5B inhibitor 32µM
COc1ncc(-c2cnc3[nH]cc(CC(=O)N4CCN(C)CC4)c3c2)cn1	none
CN(C)C(=S)SCC#N	none (no result: IP6K1 inh, SNCA viab count, SNCA expr inhib)
Cc1cnc(CCN)n1CC1CC1	SNCA viab count inconclusive, KDM5B inhibitor 7.9µM
O=C(c1ccncc1)N1C[C@@H]2C[C@H](C1)c1ccc(-c3cccc(C(F)(F)F)c3)c(=O)n1C2	KDM5B inhibitor 28µM
COc1ccc(CC(=O)N2[C@H]3CC[C@@H]2c2cnc(-c4ccc(F)cc4)nc2C3)cc1OC	none
CN1CCN(C(=O)Cc2c[nH]c3ncc(-c4ccc(Cl)cc4)cc23)CC1	KDM5B inhibitor 32µM
Cn1cc(-c2cnc3[nH]cc(CC(=O)N4CCN(Cc5ccccc5)CC4)c3c2)cn1	KDM5B inhibitor 28µM
Cc1nn(C)c2ncnc(NCCc3c[nH]c(=O)[nH]c3=O)c12	none
CC(=O)NC[C@H]1C[C@@H]2CCN1C[C@@H]2c1cc(-c2cccs2)nn1C	none
O=C(Cc1cccc(F)c1)N1CCN(C2CCN(Cc3cccnc3)C2=O)CC1 (stereo not drawn)	none
O=C(O)CSCC(=O)N1C[C@@H]2C[C@H](C1)c1ccc(-c3cccc(C(F)(F)F)c3)c(=O)n1C2	KDM5B inhibitor 32µM
COc1cc2c(cc1Oc1ccccc1)NC(=O)C21CCN(c2ncccn2)CC1	KDM5B inhibitor inconclusive
Cc1cccn2c(CC(=O)N3CCN(C)[C@@H]4CS(=O)(=O)C[C@@H]43)cnc12	KDM5B inhibitor 28µM
COc1cc2c(cc1Oc1ccccc1)NC(=O)C21CCN(C(=O)c2scnc2C)CC1	none
CNc1ccc(OC2CCNCC2)nc1	KDM5B inhibitor 28µM
FC(F)(F)CN1C2CCC1CN(c1cncc(Br)c1)C2	none
Cc1ncc2c(c1CNCC1(O)CNCCOC1)CCNC2 (stereo not drawn)	KDM5B inhibitor 28µM, SNCA expr inhib inconclusive
CCCn1cc(C(=O)NCC2CCCN2CC)c2ccccc21 (stereo not drawn)	none (no result: IP6K1 inh, SNCA viab count, SNCA expr inhib)
COc1cc2c(cc1CCc1ccccc1)N(C(=O)c1c[nH]c3ccccc13)CC21CCN(C(C)=O)CC1	KDM5B inhibitor inconclusive, SNCA expr inhib inconclusive
CN1CCN(C(=O)Cc2c[nH]c3ncc(-c4ccc(F)c(Cl)c4)cc23)CC1	KDM5B inhibitor 40µM
CN1CCc2cc3c(cc2C1C1OC(=O)c2c1ccc1c2OCO1)OCO3 (stereo not drawn)	none (no result: KDM5B inhibitor, SNCA expr inhib)
O=C(O)CSCC(=O)N1C[C@@H]2C[C@H](C1)c1c(-c3ccccc3F)ccc(=O)n1C2	none
COc1cc(C2SCC(=O)Nc3[nH]ncc32)ccc1OC(C)C (stereo not drawn)	none (no result: IP6K1 inh, SNCA viab count, SNCA expr inhib)
COc1ccc(NC(=O)OC[C@H]2C[C@@H]3CCN2C[C@@H]3c2cc(-c3ccc(N(C)C)cc3)nc(C)n2)cc1	SNCA viab count inconclusive, SNCA expr inhib inconclusive
O=c1c(C2CCCCC2)ccc2n1C[C@H]1C[C@@H]2CN(S(=O)(=O)c2ccccc2)C1	KDM5B inhibitor 32µM
CC(C)NC(=O)N1C[C@@H]2C[C@H](C1)c1ccc(-c3cccc(C(F)(F)F)c3)c(=O)n1C2	SNCA expr inhib inconclusive
N#Cc1ccccc1S(=O)(=O)N1C[C@@H]2C[C@H](C1)c1ccc(-c3ccc(Cl)cc3)c(=O)n1C2	KDM5B inhibitor 35µM
O=C(Nc1ccc(=O)n2c1[C@@H]1C[C@@H](CN(S(=O)(=O)c3ccccc3)C1)C2)c1cncnc1	none
CNc1ccc2oc(C[C@H]3O[C@@]4(CC[C@H]3C)O[C@H](C(C)C(=O)c3ccc[nH]3)[C@H](C)C[C@H]4C)nc2c1C(=O)O (stereo partly drawn)	SNCA viab count 9.5µM (no result: KDM5B inhibitor, SNCA expr inhib)
COc1ccc2c(c1OC)CN1CCc3cc4c(cc3C1C2)OCO4 (stereo not drawn)	SNCA viab count inconclusive, SNCA expr inhib 3µM! (no result: KDM5B inhibitor)
COCCN1CCC(N2CCN(C(=O)Cc3cccc(C)c3)CC2)C1=O (stereo not drawn)	none
COc1cc2c(cc1Oc1ccccc1)NC(=O)C21CCN(c2ncc(C(C)C)cn2)CC1	KDM5B inhibitor 28µM
O=C1NCCCCCN(Cc2cccnc2)[C@H]2CCC[C@@H]12	KDM5B inhibitor inconclusive
CN1CCN(C(=O)Cc2ccc(Cl)cc2Cl)CC1	none (no result: IP6K1 inh, SNCA viab count, SNCA expr inhib)
